High-throughput results (PubChem)
PTHR1 agonist: activates the human parathyroid hormone receptor PTHR1. Potency, µM (top dose mostly 115 µM), without a hit: at the highest dose activation, actives largely listed as activators. 410,000 compounds, 0.075% hits. Q03431. AID 743266. HEK293 GP2 PTHR1 cells, GloSensor cAMP luminescence, 1 h; also: nearly all actives have a fitted effect of over 55% in size
Target sequence (Q03431 whole entry, looked up): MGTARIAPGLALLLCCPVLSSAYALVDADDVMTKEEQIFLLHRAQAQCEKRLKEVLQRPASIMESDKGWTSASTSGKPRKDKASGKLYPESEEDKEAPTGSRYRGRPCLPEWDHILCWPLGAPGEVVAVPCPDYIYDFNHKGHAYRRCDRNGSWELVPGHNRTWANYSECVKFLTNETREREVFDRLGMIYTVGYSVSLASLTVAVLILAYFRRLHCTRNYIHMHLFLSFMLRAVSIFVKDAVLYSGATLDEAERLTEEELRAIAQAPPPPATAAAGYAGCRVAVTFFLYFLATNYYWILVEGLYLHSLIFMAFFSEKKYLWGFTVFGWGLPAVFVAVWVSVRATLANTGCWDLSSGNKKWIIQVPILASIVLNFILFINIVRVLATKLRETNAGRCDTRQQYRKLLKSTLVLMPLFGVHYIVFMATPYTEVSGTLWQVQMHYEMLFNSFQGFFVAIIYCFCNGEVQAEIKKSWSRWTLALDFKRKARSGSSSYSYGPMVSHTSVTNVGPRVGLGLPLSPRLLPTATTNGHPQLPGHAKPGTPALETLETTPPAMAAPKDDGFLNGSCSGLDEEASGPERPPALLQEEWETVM
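HEK-293-derived GP2 cells expressing PTHR1 and a GloSensor cAMP reporter, 3,000/well, plated overnight, given luciferin plus IBMX (each 0.5 mM as added) for 1 h at 37 °C, then compound for 1 h at 37 °C. Luminescence was read after 15 min at room temperature.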
GLP-1R inv ag: inverse agonists of human GLP-1 receptor; P43220; HEK293 GLP-1R CRE-luciferase, luminescence, 24 h; GLP-1R form is constitutively active; Potency, µM (top dose mostly 38.3 µM), inactives show at the highest dose activity change, negative = inhibition, usual class: inhibitors; 410,000 compounds, 1.6% hits; also: % is scaled to controls: 0 for no effect and ±100 for the full control effect; nearly all actives have a fitted effect of over 55% in size
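HEK293 cells stably co-expressing constitutively active GLP-1R and a cAMP-responsive luciferase reporter were seeded in DMEM with 10% Nu serum, given compounds after 12 h, and incubated 24 h at 37 deg C. Luminescence was then read.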
GLP1R cytotox: cytotoxicity in counter-screen for GLP-1R inverse agonists | HEK293 cAMP-luciferase reporter cells, luminescence, 24 h | Potency, µM (top dose mostly 38.3 µM), for inactives: top-dose activity change, negative = inhibition, hits mostly inhibitors | 410,000 compounds, 0.13% hits | AID 624418;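 also: loss of luciferase light is scored as toxicity; % is scaled to controls: 0 for no effect and ±100 for the full control effect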
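Seeding density was 200 cells/uL; after overnight-length (12 h) culture, 23 nL compounds went on for 24 h at 37 °C. Readout used a luciferase detection reagent, luminescence taken after 12 min at room temperature.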
GLP1R ag: GLP-1 receptor (human) agonism | HEK293 GLP-1R CRE-luciferase, luminescence, 4-6 h; cells express a hypersensitive GLP-1R form | P43220 | Potency, µM (series often up to 45.6 µM), inactives show at the highest dose activation, actives largely listed as activators | 380,000 compounds, 0.007% hits; also: % of control where 0% means no effect
The depositor's hits bear a star; i = inactive; ? = inconclusive; . = no result shown; [ ] = another dose, or the depositor's remark. Sampled rows, rich in hits. Any-hit rate of the full collection: about 1.7%. Calls follow the shape of the dose curve; as a rule, active = well fitted curve in the direction sought with a large enough effect; inconclusive = small, poorly fitted or top-dose-only effect, or another doubt; inactive = no such curve, though single readings can be large; an effect the other way counts as inactive or inconclusive. Potency is read from the fitted curve at half-maximal effect.

SMILES	PTHR1 agonist	GLP-1R inv ag	GLP1R cytotox	GLP1R ag
N/C(=N\OC(=O)c1cccc2ccccc12)c1ccccn1	-30.7%	?	3.98µM*	10.2%
COc1ccc(C(CNC(=O)c2cc(S(=O)(=O)N3CCN(c4ccccc4)CC3)ccc2Cl)N(C)C)cc1 (configuration not stated)	-37.1%	10µM*	-18.5%	-2.2%
O=C(O)CCn1cc(/C=C2/NC(=S)N(c3ccccc3)C2=O)c(-c2ccccc2)n1	i	-5.4%	?	2.3%
COc1cccc(/C=C2\SC(=S)N(CCCC(=O)N3CCCCC3CCO)C2=O)c1 (configuration not stated)	-38.1%	?	-27.9%	-3.5%
Clc1ccc(Oc2nc(Oc3ccc(Cl)cc3)nc(N3CCOCC3)n2)cc1	i	?	34.3%	0.0%
O=C1c2ccccc2NC(c2ccc([N+](=O)[O-])cc2)N1O (configuration not stated)	-6.9%	10µM*	2.9%	10.8%
CN(C)Cc1ncccc1Oc1nc2cc(-c3cccc(Cl)c3)sc2c(=O)n1C	-19.8%	?	-23.3%	2.0%
COc1ccc(-n2c(=O)c3c4c(sc3n(Cc3ccc(C(C)(C)C)cc3)c2=O)CCC4)c(OC)c1	i	6.31µM*	-3.3%	.
CN(Cc1ccc(Cl)cc1)C(=O)CNC(=O)C12CC3CC(CC(C3)C1)C2	-40.6%	8.91µM*	-0.6%	3.7%
COC(=O)[C@@]12C[C@@H](CC(=O)NCCCCc3ccccc3)C(=O)N(Cc3ccco3)C1=CCC(C)(C)C2	-32.6%	10µM*	-10.6%	.
COc1ccccc1N(C)S(=O)(=O)c1ccc(Cl)c(C(=O)N2CCC2)c1	-4.8%	-10.4%	3.6%	2.9%
COc1ccc(/C=C2/CSC/C(=C/c3ccc(OC)c(OC)c3)C2=O)cc1OC	-31.9%	5.01µM*	-34.9%	8.9%
O=C(COCc1cc(-c2ccc(F)cc2)on1)Nc1cccc(Cl)c1Cl	-14.7%	3.2%	4.6%	.
CCCCN(CCCC)S(=O)(=O)c1ccc(NC(=O)c2ccc([N+](=O)[O-])cc2Cl)cc1	-27.0%	3.98µM*	-23.5%	-7.6%
O=C(NCCCCNC(=O)c1ccccc1Cl)c1ccccc1Cl	i	-14.8%	-9.6%	-5.1%
c1ccc(CNCCCNCCCCNCCCNCc2ccccc2)cc1	-14.8%	2.82µM*	?	-5.4%
COC(=O)c1cc(C(=O)N2CCN(c3ncccn3)CC2)cc([N+](=O)[O-])c1	-0.9%	-0.3%	-5.1%	7.5%
COC1CC2CCC(C)[C@](O)(O2)C(=O)C(=O)N2CCCCC2C(=O)OC(C(C)CC2CCC(O)C(OC)C2)CC(=O)C(C)/C=C(/C)C(O)C(OC)C(=O)C(C)CC(C)C=CC=C/C=C\1C (some centres not stated)	.	.	.	1.0%
O=C(Cc1cccc(C(F)(F)F)c1)NCc1cccc(Cl)c1	-13.1%	10µM*	0.4%	10.2%
Nc1ncnc(Sc2ncccn2)c1[N+](=O)[O-]	-55.0%	?	11.2µM*	-5.4%
CC(C)CN(CC(C)C)S(=O)(=O)c1ccc(C(=O)Nc2sc3c(c2C(N)=O)CC(C)(C)NC3(C)C)cc1	i	?	10.2%	14.5%
CC(=O)OCC(=O)Nc1cc(C#N)cc(NC(=O)COC(C)=O)c1Cl	.	.	.	4.7%
CCCc1n[nH]c(=S)n1Cc1ccco1	i	15.4%	7.2%	-1.7%
Cc1cccc(C(O)(C(=O)NNc2ccc3ccccc3n2)c2cccc(C)c2)c1	6.1%	4.47µM*	-2.5%	-4.0%
CC(O)CNCc1ccc(-c2ccccc2)cc1 (configuration not stated)	-18.5%[57.5 µM]	0.0%	6.5%	1.6%
SMILES	PTHR1 agonist	GLP-1R inv ag	GLP1R cytotox	GLP1R ag
CCc1cccc2c1Sc1ccccc1CC2N1CCNCC1 (configuration not stated)	-11.8%	8.91µM*	?	4.1%
Cc1ccc(OCC(O)CNC2CCCC2)c(C)c1 (configuration not stated)	-20.3%	?	-16.5%	4.0%
Clc1ccc2c(c1)c1cc(Cl)ccc1n2CN1CCOCC1	-7.7%	5.01µM*	5.9%	-4.4%
COc1ccc(/C=C2\Cc3ccccc3C2=O)cc1OC	-25.1%	85.9%	8.2%	-7.3%
Cc1cccnc1NCc1ccc(O)c2ncccc12	i	2.82µM*	?	17.7%
NC(N)=NN=C(c1ccc(F)cc1)c1ccc(C(F)(F)F)cc1	i	1.12µM*	?	-3.1%
O=C(Nc1ccc(C(F)(F)F)cc1)C(Cc1ccccc1)n1cccc1 (configuration not stated)	-79.1%	?	-27.6%	.
Cc1ccc(N(CC(=O)Nc2cc(Cl)ccc2Oc2ccccc2)S(C)(=O)=O)c(C)c1	-47.1%[57.5 µM]	7.08µM*	2.6%	-4.2%
O=C(OCC(=O)C12CC3CC(CC(C3)C1)C2)c1ccc(O)cc1O	i	11.2µM*	?	22.7%
O=C(Nc1ccccc1Cl)C1C2CCC3C(CCC21)C3(Cl)Cl (configuration not stated)	-8.4%	9.8%	2.2%	7.4%
CCC1CCCCN1S(=O)(=O)c1ccc(NC(=O)c2cc(=O)c3c(C)cc(C)cc3o2)cc1 (configuration not stated)	-42.8%	-1.0%	-5.0%	.
C[C@@H](C(=O)O)c1cccc(C(=O)c2ccccc2)c1	.	.	.	6.8%
Oc1ccccc1/C=N/NC(=S)NC1CC2C=CC1C2 (configuration not stated)	-11.0%	7.94µM*	0.0%	?
CSc1ccc(Cl)c(C(=O)Nc2ccc(Cl)cn2)c1	-25.4%	?	-18.5%	7.4%
COc1ccc(C2/C=C\CN(C(=O)Nc3ccc(C(F)(F)F)cc3)CC(=O)N2Cc2ccc(F)cc2)cc1 (configuration not stated)	-30.6%	11.2µM*	-19.5%	-3.2%
CCc1ccc(NCc2cc3ccc(OC)cc3n(CC(=O)Nc3c(C)cc(C)cc3C)c2=O)cc1	-1.2%	12.1%	-1.9%	9.1%
Cc1nc2ccn(Cc3cccs3)c(=O)c2cc1C(=O)N1CCN(c2ccccc2F)CC1	-29.7%	-25.4%	-0.7%	.
CC(C)C(=O)Nc1ccc(N2CCN(C(=O)c3cccs3)CC2)cc1	i	-17.8%	-18.8%	-5.7%
CCCCCCCCCCCCCCCC[N+](C)(C)CC	-20.9%	11.2µM*	-23.1%	-4.3%
Oc1ccc(C[C@@H]2CNC(=S)N2CCc2cc(C(F)(F)F)cc(C(F)(F)F)c2)cc1	i	?	-26.0%	24.9%
